DAGLB inhibitor: blocks human DAGLB lipase activity; HEK293T DAGLB membrane lysate, EnzChek fluorogenic substrate; Q8NCG7; inhibition, % at 5.17 µM; AID 504411; actives 0.059% (n = 340,000); in the data active = inhibition above about 34%;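 note: 0% = enzyme with vehicle and 100% = wells lacking enzyme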
pPAFAH inh: pPAFAH (human) enzyme inhibition; recombinant pPAFAH, FP-rhodamine probe fluorescence polarization; AID 463082; inhibition, % at 3.39 µM; Q13093; actives 1.5% (n = 330,000);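 active = inhibition above the mean inhibition across the screen plus 3 SD, cut at about 25% in these data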;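 note: inhibitors block binding of the rhodamine activity-based probe so polarization drops; 0% = enzyme with DMSO and 100% = wells lacking pPAFAH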
HTRA1 inh: inhibitors of human serine peptidase HTRA1 | inhibition, % at 5.96 µM | actives 0.5% (n = 340,000) | Q92743 | recombinant HTRA1, FP-rhodamine activity-based probe, fluorescence polarization; in the data active = inhibition above about 36%;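 note: 0% = enzyme with DMSO and 100% = wells lacking enzyme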
PAFAH1B2 inh: PAFAH1B2 (human) inhibition; P68402; recombinant PAFAH1B2, FP-rhodamine activity probe, fluorescence polarization; inhibition, % at 3.39 µM; actives 1.2% (n = 340,000); AID 492953;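 active = inhibition above the mean of all tested compounds plus 3 SD, cut at about 24% in these data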;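 note: 0% = enzyme with DMSO and 100% = wells lacking PAFAH1B2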
Target sequence (P68402 whole entry, looked up): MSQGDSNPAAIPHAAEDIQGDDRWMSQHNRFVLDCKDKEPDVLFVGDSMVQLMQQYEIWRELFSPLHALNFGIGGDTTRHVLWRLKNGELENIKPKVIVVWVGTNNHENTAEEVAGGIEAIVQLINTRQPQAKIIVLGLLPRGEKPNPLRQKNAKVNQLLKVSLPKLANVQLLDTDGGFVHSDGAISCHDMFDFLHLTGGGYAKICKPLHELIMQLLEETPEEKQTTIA
PAFAH1B3 FP inh: inhibitors of human PAFAH1B3. recombinant PAFAH1B3, FP-rhodamine probe, fluorescence polarization. inhibition, % at 3.39 µM. actives 0.28% (n = 340,000);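 active = inhibition above the screen-wide average of all tested compounds plus 3 SD, cut at about 25% in these data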;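 note: 0% = enzyme with DMSO only and 100% = wells lacking PAFAH1B3 protein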
Target sequence (Q15102 whole entry, looked up): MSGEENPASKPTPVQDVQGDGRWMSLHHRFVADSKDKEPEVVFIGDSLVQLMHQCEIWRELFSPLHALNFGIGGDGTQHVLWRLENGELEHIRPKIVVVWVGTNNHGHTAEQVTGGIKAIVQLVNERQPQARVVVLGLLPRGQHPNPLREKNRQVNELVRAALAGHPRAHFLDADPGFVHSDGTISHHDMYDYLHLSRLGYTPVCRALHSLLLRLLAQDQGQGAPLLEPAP
PAFAH2 FP inh: PAFAH2 (human) inhibition; Q99487; recombinant PAFAH2, FP-rhodamine activity probe, fluorescence polarization; inhibition, % at 3.39 µM; actives 0.99% (n = 340,000);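 active = inhibition above the mean over all tested compounds plus 3 SD, cut at about 30% in these data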;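 note: inhibitors block probe labeling of enzyme so polarization drops; 0% = enzyme with DMSO and 100% = wells lacking PAFAH2 protein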
The depositor's hits bear a star. This is a sample that favours compounds with a hit; in the whole collection about 2.8% have one here.

Screening CC1CC2(C)C(CCC3C2CCC2(C)C(OP(=O)(N4CC4)N4CC4)CCC32)CC1=O (configuration not stated) returned DAGLB inhibitor 0, HTRA1 inh -6, PAFAH1B2 inh 4, PAFAH1B3 FP inh 5 and PAFAH2 FP inh 11.
Cn1cc(C(=O)OCC(=O)NC2CCCCC2)c2ccccc21 was read as DAGLB inhibitor -1, pPAFAH inh 33*, HTRA1 inh 5, PAFAH1B2 inh 5, PAFAH1B3 FP inh 3 and PAFAH2 FP inh 72*.
For CNC(=O)Oc1ccc(C(=O)N2c3ccccc3NC(=O)C2C)cc1 (configuration not stated) the results were DAGLB inhibitor 1, pPAFAH inh 7, HTRA1 inh 3, PAFAH1B2 inh 48*, PAFAH1B3 FP inh 11 and PAFAH2 FP inh -2.
Screening O=C(/C=C/c1ccc(F)cc1)NC(=S)N1C[C@H]2C[C@H](C1)c1cccc(=O)n1C2 returned DAGLB inhibitor -3, pPAFAH inh -1, HTRA1 inh 1, PAFAH1B2 inh -1, PAFAH1B3 FP inh 1 and PAFAH2 FP inh 4.
Screening CN[C@H]1C[C@H]2O[C@@](C)([C@H]1OC)n1c3ccccc3c3c4c(c5c6ccccc6n2c5c31)C(=O)NC4 returned pPAFAH inh 40*.
Screening O=c1cc(C(F)(F)F)c2cc3c4c(c2o1)CCCN4CCC3 returned DAGLB inhibitor -234, pPAFAH inh 26*, HTRA1 inh -10, PAFAH1B2 inh 15, PAFAH1B3 FP inh 18 and PAFAH2 FP inh 12.
Screening Cc1oc(-c2ccccc2Cl)nc1CN1C(=O)CN=C(c2ccccc2)c2ccccc21 returned DAGLB inhibitor -10, pPAFAH inh -1, HTRA1 inh -23, PAFAH1B2 inh 2, PAFAH1B3 FP inh 2 and PAFAH2 FP inh 9.
`C=CCN1C(=O)NC(=O)C(Cc2ccc(OC)c(OC)c2)C1=O` (configuration not stated) gave DAGLB inhibitor -3, pPAFAH inh 8, HTRA1 inh 0, PAFAH1B2 inh 2, PAFAH1B3 FP inh 7 and PAFAH2 FP inh 4.
Screening Cc1cc(C)cc(-n2c(O)c(C=Nc3ccc(N4CCOCC4)cc3)c(=O)[nH]c2=S)c1 returned DAGLB inhibitor 2, pPAFAH inh 6, HTRA1 inh 11, PAFAH1B2 inh 1, PAFAH1B3 FP inh -4 and PAFAH2 FP inh 5.
Screening CC1CN=C(NCc2ccc(F)cc2)S1 (configuration not stated) returned DAGLB inhibitor -2, pPAFAH inh 4, HTRA1 inh 0, PAFAH1B2 inh -2, PAFAH1B3 FP inh 0 and PAFAH2 FP inh 2.
`O=C(O)c1ccc2c(c1)C1C(Cl)C(Sc3ccccc3[N+](=O)[O-])CC1C(c1cccc([N+](=O)[O-])c1)N2` (configuration not stated) gave DAGLB inhibitor 18, HTRA1 inh 81*, PAFAH1B2 inh 24, PAFAH1B3 FP inh 41* and PAFAH2 FP inh 52*.
Screening CCC(C)c1ccc(N2C(=O)NC(=O)/C(=C/c3cccn3CCOc3ccc(C)cc3)C2=O)cc1 (configuration not stated) returned DAGLB inhibitor 5, pPAFAH inh 28*, HTRA1 inh -7, PAFAH1B2 inh 17, PAFAH1B3 FP inh 5 and PAFAH2 FP inh 25.
For O=C1CN=C(c2ccccc2)c2ccccc2N1Cc1ccc(C(F)(F)F)cc1 the results were DAGLB inhibitor -3, pPAFAH inh 3, HTRA1 inh -18, PAFAH1B2 inh 59*, PAFAH1B3 FP inh 1 and PAFAH2 FP inh 4.
Screening COCCCn1c(N)c(C(=O)Nc2ccccc2)c2nc3ccccc3nc21 returned pPAFAH inh 10.
For COC1CCC(OC2CC(C3(C)CCC4(CC(O)C(C)C(C(C)/C=C(\C)C(=O)C(C)CC(C)C(=O)O)O4)O3)OC3(OC(C4OC(O)(CO)C(C)CC4C)CC3C)C2C)OC1C (configuration not stated) the results were DAGLB inhibitor -3, HTRA1 inh -2, PAFAH1B2 inh 12, PAFAH1B3 FP inh 4 and PAFAH2 FP inh 6.
Cc1cccc(N=Cc2c(O)n(-c3ccccc3C)c(=O)[nH]c2=O)c1 was read as DAGLB inhibitor -1, pPAFAH inh 4, HTRA1 inh 3, PAFAH1B2 inh 0, PAFAH1B3 FP inh 6 and PAFAH2 FP inh -5.
Screening O=C(c1ccco1)c1cn(Cc2ccccc2)c2ccccc12 returned DAGLB inhibitor -8, pPAFAH inh 30*, HTRA1 inh -43, PAFAH1B2 inh -5, PAFAH1B3 FP inh -2 and PAFAH2 FP inh 3.

Source: PubChem (The Scripps Research Institute Molecular Screening Center)
